The whole screen tested about 310,000 compounds, of which about 18,000 (5.8%) were called active. Roughly 22% stayed inconclusive and do not appear here. The sample as a whole holds a higher share of actives than the screen did. Unmarked numbers belong to inactive results. Calls come from the whole dose curve; as a rule, active = well fitted inhibition curve with a large enough effect; inconclusive = small, poorly fitted or top-dose-only effect, or another doubt; inactive = no such curve, though single readings can be large or run the other way.
Experiment: Primary qHTS for delayed death inhibitors of the malarial parasite plastid, 48 hour incubation
Conditions: P. falciparum luciferase growth in erythrocytes; series mostly up to 28.7 µM; activity change, negative = inhibition: at the top concentration
Summary of the method: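 Parasite viability was followed by luminescence of a genomically integrated firefly luciferase. Cultures held 0.1% parasitemia at 2% hematocrit (final), incubated under 5% CO2 at 37 C.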
% is set by controls: 0 for no effect and ±100 for the full control effect; potency is the fitted concentration of half-maximal effect.

SMILES | activity change, negative = inhibition [%] | Potency
c1cnc(N2CCN(c3ccc4ccccc4n3)CC2)nc1 | 161 | –
OC(COc1ccc(Br)cc1)CN1CCCC1 (configuration not stated) | -3.26 | –
Cc1ccn(CCC(=O)N2c3ccccc3CC2C)n1 (configuration not stated) | -0.0677 | –
CC(=O)NCCC(=O)Nc1cc(S(=O)(=O)N2CCCCC2)ccc1Oc1cccc(C)c1 | 28 | –
CN(CC(=O)Nc1ccc(F)c(F)c1F)C(=O)C1CC(=O)N(C2CCCC2)C1 (configuration not stated) | 6.58 | –
CC(CCN1CCN=C1N(C)C)c1ccccc1 (configuration not stated) | -8.95 | –
Cc1ccc(N(CC(=O)Nc2cc(C)cc(C)c2)S(=O)(=O)c2cccc3nonc23)cc1 | -5.21 | –
CN(C(=O)COC(=O)CCCc1c[nH]c2ccccc12)c1c(N)n(Cc2ccccc2)c(=O)[nH]c1=O | 3.11 | –
COc1ccc(NC(=O)NNC(=O)COc2cc(C)c(Cl)c(C)c2)c(OC)c1 | -13.6 | –
N#C/C=C/N1CCN(Cc2ccc3c(c2)OCO3)CC1 | 12.1 | –
COc1ccc(S(=O)(=O)N2CCN(C)CC2)c(C)c1 | 0.0519 | –
COc1ccc(CNC(=O)C2CCN(C(=O)c3ccco3)CC2)cc1 | 0.712 | –
COc1ccc(/C=C2\SC(=O)N(CCC(=O)NCCCn3ccnc3)C2=O)cc1 | 32.1 | –
CCc1ccc(-c2nn(-c3ccccc3C)cc2C(=O)N2CCN(C3CCS(=O)(=O)C3)CC2)cc1 (configuration not stated) | -28 | –
Cc1cc(C)c(S(=O)(=O)c2cc(F)ccc2C)c(=O)[nH]1 | 23.4 | –
O=C(c1cc(COc2ccc(F)c(F)c2)on1)N1CCOCC1 | 52.7 | –
CSc1ccccc1NC(=O)C(C)N1C(=O)c2ccccc2S1(=O)=O (configuration not stated) | 5.38 | –
CN(CCNC(=O)c1cc2c(-c3ccccc3F)nn(C)c2s1)C1CCCCC1 | – | 1.65 µM (active)
C=CCNc1nc(N)c([N+](=O)[O-])c(NC2CCCCC2)n1 | – | 14.7 µM (active)
COc1cccc(C(=O)Nc2nnc(S(=O)(=O)N3CCCCC3)s2)c1 | 11.5 | –
COC(=O)c1cn(C(=O)c2ccc(Cl)cc2)c2ccccc12 | 6.25 | –
CCCCC(CC)CNCc1cccn1CCN1CCOCC1 (configuration not stated) | – | 11.7 µM (active)
COc1cc(NS(=O)(=O)c2ccc3ccccc3c2)c2ncccc2c1 | – | 4.15 µM (active)

SMILES | activity change, negative = inhibition [%] | Potency
C#CC(C)(C)NC(=O)c1cnc(-c2ccccc2)nc1-c1ccccc1 | -21 | –
CN(C)c1ccc(CNC(=O)CN2C(=O)COc3ccc(S(=O)(=O)N4CCCC4)cc32)cc1 | 14.1 | –
CCOc1cc2[nH]c(=O)n(Cc3ccc(C(=O)NCCCN4CCCC4=O)cc3)c(=O)c2cc1OCC | -6.67 | –
CCOc1ccc(-c2n[nH]c(C)c2-c2ccccn2)c(O)c1 | 6.15 | –
COc1ccc(CCNC(=O)COC(=O)C2CC2C)cc1 (configuration not stated) | -4.46 | –
O=C(O)CCn1c(Cc2ccccc2)nc2ccccc21 | -1.94 | –
COc1ccc(CNC(=O)C(=O)NCC2OCCN2C(=O)c2ccc(OC)cc2)cc1 (configuration not stated) | -15.6 | –
Cn1c(SCC(=O)Nc2cccc(O)c2)nnc1-c1ccc(S(=O)(=O)N2CCOCC2)cc1 | 7.1 | –
CCCCNC(=O)CN1C(=O)NC(Cc2ccccc2)(Cc2ccccc2)C1=O | -9.93 | –
O=C(COC(=O)c1ccc([N+](=O)[O-])cc1Cl)NC(=O)c1ccccc1 | 7.05 | –
COc1ccc(C2/C(=C(/O)c3ccc4c(c3)CC(C)O4)C(=O)C(=O)N2Cc2ccncc2)cc1 (configuration not stated) | 25.6 | –
COc1ccc(Sc2nc(-c3ccccc3)ncc2OC)cc1 | 60.4 | –
O=C(CNC(=O)c1ccccc1Br)NNC(=O)c1cccs1 | 0 | –
Cc1c(C)c2cc3c4c(oc3c(C)c2oc1=O)CCCC4 | 22 | –
O=C(O)CSCC(=O)Nc1cccc(C(F)(F)F)c1 | 7.05 | –
Cc1ccc(C(=O)NC23CC4CC(CC(C4)C2)C3)c(Cl)c1 | 2.76 | –
CC(CN1CCCCC1)c1ccccc1 (configuration not stated) | 6.05 | –
Cc1cc(N/N=C\c2ccc(Br)cc2)nc(-n2nc(C)cc2C)n1 | – | 1.04 µM (active)
COc1ccc(OCCn2ccnc2C)cc1 | 10.7 | –
O=C(CN1C(=O)CC(c2ccccc2)=Nc2ccccc21)NC1CCCCC1 | – | 9.28 µM (active)
CSc1ccc(S(=O)(=O)NCC(=O)OCC(=O)NC2(C#N)CCCCC2)cc1[N+](=O)[O-] | 36.9 | –
CCOc1ccc(NC(=O)CN(C)C(=O)c2c(C)noc2C)cc1OCC | 5.49 | –
COc1cc(OC)cc(-c2c(-c3cccs3)c3cc(-c4ccc(OC)cc4F)ccc3n2C)c1 | – | 13.1 µM (active)

SMILES | activity change, negative = inhibition [%] | Potency
Cc1n[nH]c(=O)c2c1nnn2Cc1ccc(F)cc1 | 19.1 | –
COc1ccc(Nc2ncc(C(=O)N3CCN(c4ccccc4OC)CC3)c3ccccc23)cc1 | – | 11.7 µM (active)
CCOc1ccc(/C=N/NC(N)=S)cc1 | 53.1 | –
O=[N+]([O-])c1ccc2c(c1)Nc1nc3ccccc3nc1N2 | 129 | –
CCOc1ccc(NS(=O)(=O)c2cc(C)c(C)cc2C)cc1 | 0.582 | –
CCN1CCN(c2ccc(NC(=O)c3cnccn3)cc2)CC1 | 192 | –
COCCNc1ccc(-c2n[nH]c(=O)c3ccccc23)cc1[N+](=O)[O-] | – | 4.65 µM (active)
O=C(Cc1cccs1)Nc1ccc([N+](=O)[O-])cc1 | -2.04 | –
CCc1cc2c(NC(Cc3ccccc3)C(=O)O)ncnc2s1 (configuration not stated) | -1.44 | –
Nc1nc(NCC(=O)O)nc(N2CCCCCC2)c1[N+](=O)[O-] | 41.1 | –
COc1ccccc1-c1cnn2c(N3CCOCC3)cc(C)nc12 | 95.7 | –
Cc1cccc(N(C(=O)c2ccc(CN3CCOCC3)o2)C(C(=O)NC2CCCCC2)c2ccc(F)cc2)c1 (configuration not stated) | 7.73 | –
CC(C)C[C@H](NC(=O)N1CC(=O)Nc2ccccc21)C(=O)N[C@H](Cc1ccccc1)C(=O)O | -23.2 | –
CN(C(=O)CC1C(=O)NCCN1Cc1ccc2ccccc2c1)C1CCOCC1 (configuration not stated) | -7.75 | –
Cc1ccc(-c2c[n+](CC(=O)Nc3ccccc3)c3n2CCC3)cc1 | – | 7.38 µM (active)
Cc1nc(NNC(=O)c2ccccc2)cc(-c2ccccc2)n1 | 22.6 | –
CC1CCN(c2nc3c(c(=O)[nH]c(=O)n3C)n2CCCc2ccccc2)CC1 | – | 11.7 µM (active)
Cc1cccc(OC(C)C(=O)N2CCc3ccccc3C2)c1 (configuration not stated) | 0.0639 | –
Cc1ccc(CC2C(=O)N(c3ccc(F)cc3)C(=O)C2C)cc1 (configuration not stated) | 39.4 | –
CC(=O)c1ccc(-n2nnnc2SCC(=O)N2CCN(C(=O)c3ccco3)CC2)cc1 | -23.9 | –
Cc1csc(NC(=O)CSc2nc(=O)n(CCCN(C)C)c3c2CCC3)n1 | 11.7 | –
